SKKanGAS inh: blocks kanamycin growth of S. pyogenes SKKanGAS strain; BacTiter-Glo, 6 h; inhibition, % at 7.5 µM; 1.3% of 300,000 active; AID 1662;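 active means mean replicate score, as percent of positive control median, at least 50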;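 further: strain carries kanamycin resistance gene driven by streptokinase promoter and grows in 40 µg/ml kanamycin; loss of luminescence reflects streptokinase promoter inhibition or plain growth inhibition; 0% = median of DMSO wells and 100% = positive control at its reference dose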
tim23-1 inh: growth inhibitors of tim23-1 mutant yeast; AID 463212; S. cerevisiae tim23-1 growth, BacTiter-Glo luminescence, 24 h; inhibition, % at 20 µM; 1.3% of 330,000 active;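 active means growth inhibition of the mutant yeast at or above 50%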;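 further: temperature-sensitive mutant grown at 25 °C; plate controls were DMSO-treated mutant yeast for no effect and medium wells lacking yeast for full effect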
NLRP3 yeast inh: inhibitors of NALP3 inflammasome in yeast. Yeast reconstituted NLRP3/ASC/caspase-1, beta-gal luminescence, 24 h. inhibition, % at 10 µM. 0.39% of 330,000 active. AID 2825;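 active means inhibition of 50% or more; inactive means inhibition below 50%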;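 further: plate controls were induced DMSO wells for no effect and uninduced yeast grown without galactose for full effect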
PfHsp90 set2: reduces growth (ATP signal) of yeast expressing P. falciparum Hsp90 | S. cerevisiae expressing PfHsp90, BacTiter-Glo ATP, 48 h; yeast lacking PDR1 and PDR3 efflux regulators | inhibition, % at 9.4 µM | 0.32% of 310,000 active;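 active means every replicate shows inhibition above about 80%, whatever the replicate mean, limit read from the data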;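 further: 0% = DMSO neutral controls and 100% = 20 µM radicicol positive controls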
TIM10 inh: inhibits growth of TIM10 yeast strain | 1.4% of 330,000 active | inhibition, % at 10 µM | S. cerevisiae TIM10 strain growth, BacTiter-Glo luminescence, 24 h | AID 463195;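 active means inhibition of 40% or more at the single tested concentration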;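 further: wild-type TIM10 isogenic control strain grown at permissive 25 °C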
tim10-1 inh: inhibits growth of tim10-1 mutant yeast | inhibition, % at 20 µM | AID 463190 | S. cerevisiae tim10-1 ts strain growth, BacTiter-Glo, 24 h | 2.2% of 330,000 active;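 active means inhibition of at least 40%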;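 further: mutant grown at 25 °C; 0% = DMSO wells with yeast and 100% = wells holding no yeast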
tim10-1 conf: confirmation of tim10-1 mutant yeast growth inhibitors. shares compounds with tim10-1 inh. S. cerevisiae tim10-1 ts strain growth, BacTiter-Glo, 24 h. inhibition, % at 20 µM. 56% of 7,400 active. AID 463213;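 active means inhibition of yeast growth at or above a set limit in either of two repeat tests at 20 µM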;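 further: tim10-1 mutant grown at permissive 25 °C to find synthetic lethal compounds; 0% = DMSO yeast wells and 100% = medium wells without yeast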
TIM10 conf: confirmation of TIM10 yeast growth inhibitors; shares compounds with TIM10 inh; S. cerevisiae tim10 strain growth, BacTiter-Glo luminescence, 24 h; inhibition, % at 10 µM; 63% of 4,600 active;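 active means inhibition of yeast growth at or above a set limit in either of two replicates at 10 µM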;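 further: this counterscreen used the strain with wild-type TIM10; 0% = yeast with DMSO and 100% = medium wells lacking yeast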
Active calls of the source: *; / = no result shown. Shown are actives, neighbours in structure and some others; about 4.6% of the full set was active somewhere.

SMILES	SKKanGAS inh	tim23-1 inh	NLRP3 yeast inh	PfHsp90 set2	TIM10 inh	tim10-1 inh	tim10-1 conf	TIM10 conf
CCSc1nnc(NC(=O)c2nc(-c3ccccc3)n(-c3ccccc3)n2)s1	63*	50	20	-8	51*	55*	52*	-21
Fc1ccc(Sc2cc(Cl)c(-c3ccccc3)nn2)cc1	14	43	23	-25	13	30	/	/
COc1ccc(C(=O)CC(=O)C(=O)Nc2cc(Cl)c(OC)cc2OC)cc1	9	2	-2	10	-7	-4	/	/
Fc1ccc2[nH]c3c(N4CCc5ccccc5C4)ncnc3c2c1	21	14	16	/	18	7	/	/
COc1cccc(N2C(C(C)=O)=NN(c3ccccc3)C2c2ccc(N3CCOCC3)cc2)c1 (stereo not drawn)	10	30	7	0	42*	48*	32*	-10
O=C(Oc1ccc(-c2cnc3ccccc3n2)cc1)c1cccc([N+](=O)[O-])c1	8	-41	5	12	-17	-3	/	/
CCOc1ccc(NC(=O)Cn2sc3nc(C)cc(C)c3c2=O)cc1	15	9	7	23	46*	83*	90*	88*
COc1ccc(NC(=O)CSc2nnc(-c3cccnc3)s2)cc1	0	5	26	-24	-8	14	/	/
CN(C)C(=S)Nc1ccc(Cc2ccncc2)cc1	-13	6	12	13	8	21	/	/
Cc1ccc(S(=O)(=O)N2C[C@@H]3[C@H]4CC[C@H](C4)[C@@H]3[C@@H](C)[C@H]2c2ccn(Cc3ccccc3)c2)cc1	/	37	/	4	0	21	/	/
COc1ccc(C(=O)O/N=C(\N)Cc2ccc([N+](=O)[O-])cc2)c(OC)c1	5	40	-2	4	51*	75*	84*	57*
COc1ccc2c(c1OC)C(=O)N1N=C(c3ccc(Br)cc3)CC21 (stereo not drawn)	-2	40	25	21	40*	48*	40*	-3
Cn1c(=O)oc2cc(S(=O)(=O)N3CCN(c4ccccc4F)CC3)ccc21	-16	5	10	-5	4	-6	/	/
Cc1nn(CCC(N)=S)c2nc(-c3cccs3)cc(C(F)(F)F)c12	-20	32	22	-8	55*	44*	41*	41*
c1ccc(C2Nc3ccccc3-c3nc4ccccc4n32)cc1 (stereo not drawn)	3	38	-25	/	47*	41*	23	35*
CCN1/C(=C\C(=S)Nc2ccccc2)Sc2ccccc21	5	40	30	-29	50*	45*	12	43*
CC1NC(=O)c2ccccc2-n2c1nc1cc(F)ccc1c2=O (stereo not drawn)	/	29	19	/	6	9	/	/
CC(C)(C)OC(=O)C[C@H]1C/C=C\C[C@@H](CC(=O)N(CCO)Cc2ccccc2)C(=O)N[C@H](Cc2ccccc2)COC1=O	/	2	4	-2	-1	-1	/	/
N/C(=N\OC(=O)CCCOc1ccc(Cl)cc1Cl)c1ccncc1	17	6	11	15	43*	54*	30*	4
O=C(Nc1ccc2c(c1)OCO2)Nc1cnccn1	4	11	10	-13	-11	-4	/	/
CCNC(=S)N/N=C(\C)c1ccc2ccccc2c1	-20	35	4	/	53*	42*	31*	38*
O=C(NCc1ccccc1)c1cccc(COc2cccc(Cl)c2)c1	6	24	9	-28	43*	45*	40*	34*
COc1ccc2c(c1)c1nnc(SC)nc1n2C	8	43	40	/	81*	63*	66*	81*
NNc1nc2c(Cl)ccc(Cl)c2s1	4	47	1	-5	53*	58*	58*	3
CC(c1ccco1)N(C(=O)C12CC3CC(CC(C3)C1)C2)c1ccccn1 (stereo not drawn)	4	44	-1	21	46*	43*	36*	-24
SMILES	SKKanGAS inh	tim23-1 inh	NLRP3 yeast inh	PfHsp90 set2	TIM10 inh	tim10-1 inh	tim10-1 conf	TIM10 conf
Cc1nn(-c2ccc(F)cc2)c(C)c1NS(=O)(=O)c1ccc(Cl)cc1	-2	48	6	-16	51*	48*	40*	22
CN(C)c1ccc(Nc2cc(Cl)ncn2)cc1	3	-3	18	8	-4	-8	/	/
CC[C@@H]1CC=C[C@H]2[C@H]1C(=O)N(Cc1ccccc1)[C@H]2c1ccc2ccccc2c1	47	43	3	/	45*	41*	26	38*
Cc1ccc(S(=O)(=O)n2c([N+](=O)[O-])cnc2C)c(C)c1C	6	10	17	-14	9	13	/	/
N/C(=N\OC(=O)CC1CCCCC1)c1cccc([N+](=O)[O-])c1	-2	38	6	15	46*	56*	65*	36*
COc1ccc(OC)c(C(=O)/C=C/c2cccnc2)c1	-7	33	9	16	42*	48*	32*	34*
CN1CCN(C2=C(Cl)C(=O)C(c3cnc(N4CCCCC4)s3)=C(Cl)C2=O)CC1	13	25	15	/	45*	72*	60*	44*
CC(CCCC(C)(C)O)NC(=O)c1cc(COc2ccc3ncccc3c2)on1 (stereo not drawn)	-4	-1	0	18	8	3	/	/
Oc1ccccc1-c1ccn[nH]1	/	2	23	4	-10	-4	/	/
O=C(NNC(=O)c1cc(Br)ccc1O)c1csc(N2CCOCC2)n1	/	22	14	24	-6	-2	/	/
S=C(NCCSCc1ccc(Cl)cc1)Nc1ccccc1	-13	45	41	-11	52*	42*	34*	-19
CC(C)CC1(C)NC(=O)N(CC(=O)Nc2ccc3c(c2)CCC3)C1=O (stereo not drawn)	-16	1	16	9	-7	-3	/	/
CC(C)c1ccc(S(=O)(=O)c2ccc(NN)cc2)cc1	/	46	12	-8	42*	44*	34*	31*
Cc1c(C(=O)N2CCN(c3ccccc3)CC2)oc2c(F)cccc12	-5	23	5	13	16	16	/	/
O=[N+]([O-])c1cccc(NC(=S)NCCc2ccccc2)c1	-15	32	3	15	46*	47*	30*	17
COc1ccc(C(=O)Nc2ccc(S(=O)(=O)N3CCCCC3)cc2)cc1	-1	43	13	3	61*	48*	64*	62*
CC(O)CNc1nc(Cl)c(C#N)s1 (stereo not drawn)	4	-13	-19	-1	5	9	/	/
